Measured values reported in PubChem BioAssay (NCATS).
Inconclusive results are not listed. Calls of active or inactive are those of the source. Calls come from the whole dose curve; as a rule, active = well fitted curve in the direction sought with a large enough effect; inconclusive = small, poorly fitted or top-dose-only effect, or another doubt; inactive = no such curve, though single readings can be large or run the other way.

Biological target: Ferritin light chain (Equus caballus) (UniProt P02791)
Assay: qHTS Validation Assay for Identification of Novel General Anesthetics (AID 2323)
Settings: horse apoferritin, anesthetic-site fluorescent probe displacement; series mostly up to 76.9 µM
Text: Source: NIH Chemical Genomics Center [NCGC]
Assay Submitter: Roderic Eckenhoff, University of Pennsylvania
Screening Center PI: Christopher P. Austin, NIH
Probe Development: NIH Chemical Genomics Center [NCGC]
Anesthetic development has remained a largely empirical process. There are growing concerns about the cognitive effects of known general anesthetics and acceleration of the onset of neurodegenerative disease. The compounds' toxicity and multiple specific binding targets in the mammalian brain [4] has made them less attractive as drug leads. In this assay, a GABAergic mimetic model system, apoferritin and a profluorescent 1-aminoanthracene ligand (1-AMA), was used to construct a competitive binding assay for identification of novel general anesthetics. The assay was validated for 1-AMA using other known anesthetics, such as isoflurane (CID:3763) and propofol (CID: 4943), [6].
[1] S.L. Bianchi, T. Tran, C. Liu, S. Lin, Y. Li, J.M. Keller, R.G. Eckenhoff, and M.F. Eckenhoff, Brain and behavior changes in 12-month-old Tg2576 and nontransgenic mice exposed to anesthetics. Neurobiol Aging 29 (2008) 1002-10.
[2] Z. Xie, Y. Dong, U. Maeda, R.D. Moir, W. Xia, D.J. Culley, G. Crosby, and R.E. Tanzi, The inhalation anesthetic isoflurane induces a vicious cycle of apoptosis and amyloid beta-protein accumulation. J Neurosci 27 (2007) 1247-54.
[3] P. Honegger, and J.M. Matthieu, Selective toxicity of the general anesthetic propofol for GABAergic neurons in rat brain cell cultures. J Neurosci Res 45 (1996) 631-6.
[4] M.F. Eckenhoff, K. Chan, and R.G. Eckenhoff, Multiple specific binding targets for inhaled anesthetics in the mammalian brain. J Pharmacol Exp Ther 300 (2002) 172-9.
[5] C.A. Butts, J. Xi, G. Brannigan, A.A. Saad, S.P. Venkatachalan, R.A. Pearce, M.L. Klein, R.G. Eckenhoff, and I.J. Dmochowski, Identification of a fluorescent general anesthetic, 1-aminoanthracene. Proc Natl Acad Sci U S A 106 (2009) 6501-6.
[6] W.A. Lea, J. Xi, A. Jadhav, L. Lu, C.P. Austin, A. Simeonov, and R.G. Eckenhoff, A high-throughput approach for identification of novel general anesthetics. PLoS One 4 (2009) e7150.
Three uL of reagents (free 1-AMA (50% saturated solution of 1-aminoanthracene
in PBS) in columns 3, 4 as negative control and 1-AMA/apoferritin mixture (10 uM horse-spleen apoferritin in 50% saturated 1-aminoanthracene in PBS) in columns 1, 2, 5-48) was dispensed into 1536-well Greiner black assay plates. Compounds (23 nL) were transferred via Kalypsys pintool equipped with 1,536-pin array (10 nL slotted pins, V&P Scientific, San Diego, CA). Titration of the positive control, propofol, were delivered via pin transfer from separate control plates to the 2nd column of each assay plate. The starting concentration of the control, dissolved in DMSO, was at 160 mM, followed by two-fold dilution points in duplicate, for a total of 16 concentrations. The plates were incubated for 10 min at room temperature, and then read on an EnVision HTS multilabel reader (Perkin-Elmer, Waltham, MA) (end point read, 3 min/plate) using Fura2 BFP excitation filter (380 nm, bandwidth 10 nm) and fluorescein emission filter (535 nm, bandwidth 25 nm) set. A LANCE/DELFIA dichroic mirror with a cutoff wavelength at 400 nm was used to maximize signal accuracy and strength. Vehicle-only plates, with DMSO being pin-transferred to the entire column 5-48 compound area, were inserted uniformly at the beginning and the end of each library in order to monitor for and record any shifts in the background. Activity was computed as the normalized fluorescence response relative to free 1-AMA and 1-AMA/apoferritin complex values. Concentration-effect relationships were derived by using curve fitting algorithms developed in-house (http://ncgc.nih.gov/pub/openhts/). A four parameter Hill equation was fitted to the concentration-response data by minimizing the residual error between the modeled and observed responses.

Chain of Ferritin light chain (Equus caballus) (P02791 2-175 limits assumed): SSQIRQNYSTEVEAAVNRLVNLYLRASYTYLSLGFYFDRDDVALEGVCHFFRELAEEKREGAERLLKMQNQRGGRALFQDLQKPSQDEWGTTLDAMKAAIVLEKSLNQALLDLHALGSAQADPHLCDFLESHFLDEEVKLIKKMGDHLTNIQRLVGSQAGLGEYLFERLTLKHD

Structure (SMILES)	outcome
CCOC(=O)N1CCC(=C2c3ccc(Cl)cc3CCc3cccnc32)CC1	inactive
Cc1[nH]c(=O)c(C#N)cc1-c1ccc2nccn2c1	inactive
CNC[C@H](O)c1cccc(O)c1	inactive
CCn1cc(C(=O)O)c(=O)c2cc(F)c(N3CCNC(C)C3)c(F)c21 (stereo not drawn)	inactive
N=c1nc(N2CCCCC2)cc(N)n1O	inactive
NC(=O)c1cnccn1	inactive
Cc1cnc(NC(=O)C2=C(O)c3ccccc3S(=O)(=O)N2C)s1	inactive
CCOC(=O)C1=C[C@]2(CC)CCCN3CCc4c(n1c1ccccc41)[C@@H]32	inactive
NS(=O)(=O)c1cc2c(cc1Cl)NC=NS2(=O)=O	inactive
Nc1nc2ccc(OC(F)(F)F)cc2s1	inactive
N[C@@H]1CONC1=O	inactive
Cn1cnc([N+](=O)[O-])c1Sc1ncnc2nc[nH]c12	inactive
CC(C)(C)NCC(O)c1ccc(O)c(CO)c1 (stereo not drawn)	inactive
NCCCC(N)(C(=O)O)C(F)F (stereo not drawn)	inactive
NNCCc1ccccc1	inactive
CN1CCN(CCCN2c3ccccc3Sc3ccc(C(F)(F)F)cc32)CC1	inactive
O=c1[nH]cnc2[nH]ncc12	inactive
CC(=O)Oc1ccccc1C(=O)O	inactive
NCCc1ccc(O)c(O)c1	inactive

Structure (SMILES)	outcome
O=NN(CCCl)C(=O)NCCCl	inactive
C1COC(NC(C2CC2)C2CC2)=N1	inactive
CC(C)NCC(O)COc1ccc(COCCOC(C)C)cc1 (stereo not drawn)	inactive
Cc1[nH]c(=O)c(C#N)cc1-c1ccncc1	inactive
CCN(CC)CCCC(C)Nc1ccnc2cc(Cl)ccc12 (stereo not drawn)	inactive
NC[C@H](O)c1ccc(O)c(O)c1	inactive
CC(C[N+](C)(C)C)OC(N)=O (stereo not drawn)	inactive
Cc1oncc1C(=O)Nc1ccc(C(F)(F)F)cc1	inactive
O=C1CCc2cc(OCCCCc3nnnn3C3CCCCC3)ccc2N1	inactive
CCCC(CCC)C(=O)O	inactive
CC(C)C[C@H](NC(=O)[C@@H](O)[C@H](N)Cc1ccccc1)C(=O)O	inactive
Cc1ccccc1C(OCCN(C)C)c1ccccc1 (stereo not drawn)	inactive
Cc1cn[nH]c1	inactive
Nc1nc2c(ncn2COCCO)c(=O)[nH]1	inactive
CCCCNc1cc(C(=O)O)cc(S(N)(=O)=O)c1Oc1ccccc1	inactive
O=C1CCC(N2C(=O)c3ccccc3C2=O)C(=O)N1 (stereo not drawn)	inactive
Cc1ccc(N(CC2=NCCN2)c2cccc(O)c2)cc1	inactive
Clc1cccc(Cl)c1NC1=NCCN1	inactive
O=c1n(CCCN2CCN(c3cccc(Cl)c3)CC2)nc2ccccn12	inactive
